# Data published in the supplement of paper PMC9262897, “Low-cost anti-mycobacterial drug discovery using engineered E. coli” (Nature Communications, 2022).
# Where a name gives a salt, the structure may show the parent alone. ± gives the standard deviation of the averaged measurements.
# Key:
# Experiment in all cases: growth (OD600 after 10 h); higher = more growth (less inhibition)
# [1] = system: E. coli TESEC Alr+ wild-type control; settings: compound 0.1 mM; raw OD600 reference: median of DMSO wells 0.241, cell-free background 0.041
# Procedure: (§1)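 TESEC Mtb Alr E. coli, or the Alr+ wild-type control, in 384-well plates with Prestwick library compounds at 0.1 mM and 1% DMSO, across arabinose induction levels of 1E3 to 1E7 nM. Growth is read as OD600 after 10 h at 37 °C in triplicate biological replicates.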
# E. coli TESEC Mtb Alr [2] = settings: compound 0.1 mM
# Procedure: as §1
# E. coli TESEC Mtb Asd = settings: compound 0.1 mM
# Procedure: (§2)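 TESEC E. coli strains in which the native enzyme is deleted and replaced by arabinose-inducible Mtb Asd, DapB, CysH or TrpD, each grown in its selective medium. Strains were screened against the Prestwick library at 0.1 mM and 1% DMSO in 384-well format at low and high arabinose induction. Growth is read as OD600 after 10 h in triplicate.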
# [3] = system: E. coli TESEC Alr+ wild-type control; settings: compound 0.1 mM; raw OD600 reference: median of DMSO wells 0.49, cell-free background 0.052
# Procedure: (§3)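 TESEC Mtb Alr E. coli (ΔaraC ΔtolC ΔentC Δalr ΔdadX, arabinose-inducible Mtb Alr) or the Alr+ wild-type control strain, grown in defined M9-fructose medium without D-alanine in 96-well plates with Prestwick library compounds at 0.1 mM and 1% DMSO. Low Alr induction is 0.1 µM arabinose and high induction is 10 mM arabinose.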
# E. coli TESEC Mtb Alr [4] = settings: compound 0.1 mM; remark: listed apart in the source
# Procedure: as §3
# E. coli TESEC Mtb DapB = settings: compound 0.1 mM
# Procedure: as §2
# [5] = arabinose 1000 nM, raw OD600 reference: median of DMSO wells 0.294, cell-free background 0.041
# [6] = arabinose 10000 nM, raw OD600 reference: median of DMSO wells 0.264, cell-free background 0.041
# [7] = arabinose 100000 nM, raw OD600 reference: median of DMSO wells 0.201, cell-free background 0.041
# [8] = arabinose 1000000 nM, raw OD600 reference: median of DMSO wells 0.193, cell-free background 0.041
# [9] = arabinose 10000000 nM, raw OD600 reference: median of DMSO wells 0.146, cell-free background 0.041
# [10] = arabinose induction (level): High, raw OD600 reference: median of DMSO wells 0.331, cell-free background 0.041
# [11] = arabinose induction (level): Low, raw OD600 reference: median of DMSO wells 0.417, cell-free background 0.041
# [12] = arabinose 100 nM, raw OD600 reference: median of DMSO wells 0.413, cell-free background 0.052
# [13] = arabinose 10000000 nM, raw OD600 reference: median of DMSO wells […], cell-free background 0.052
# [14] = arabinose induction (level): High, raw OD600 reference: median of DMSO wells […], cell-free background 0.041
# [15] = arabinose induction (level): Low, raw OD600 reference: median of DMSO wells 0.227, cell-free background 0.041
Structure (SMILES),growth [1],growth (E. coli TESEC Mtb Alr [2]; [5]),growth (E. coli TESEC Mtb Alr [2]; [6]),growth (E. coli TESEC Mtb Alr [2]; [7]),growth (E. coli TESEC Mtb Alr [2]; [8]),growth (E. coli TESEC Mtb Alr [2]; [9]),growth (E. coli TESEC Mtb Asd; [10]),growth (E. coli TESEC Mtb Asd; [11]),growth [3],growth (E. coli TESEC Mtb Alr [4]; [12]),growth (E. coli TESEC Mtb Alr [4]; [13]),growth (E. coli TESEC Mtb DapB; [14]),growth (E. coli TESEC Mtb DapB; [15])
COc1cccc(C2(O)CCCCC2CN(C)C)c1 (centres undefined) [Tramadol hydrochloride],0.238 ± 0.0082,0.308 ± 0.012,0.271 ± 0.0049,0.193 ± 0.0059,0.193 ± 0.012,0.1352 ± 0.00092,0.31 ± 0.028,0.403 ± 0.065,0.476 ± 0.013,0.4058 ± 0.0034,0.327 ± 0.016,,
CN[C@@H]1[C@@H](O)[C@@H](O[C@@H]2[C@@H](O)[C@H](O[C@H]3O[C@H](CN)CC[C@H]3N)[C@@H](N)C[C@H]2N)OC[C@]1(C)O.CN[C@@H]1[C@@H](O)[C@@H](O[C@@H]2[C@@H](O)[C@H](O[C@H]3O[C@H]([C@@H](C)N)CC[C@H]3N)[C@@H](N)C[C@H]2N)OC[C@]1(C)O.CN[C@@H]1[C@@H](O)[C@@H](O[C@@H]2[C@@H](O)[C@H](O[C@H]3O[C@H]([C@@H](C)NC)CC[C@H]3N)[C@@H](N)C[C@H]2N)OC[C@]1(C)O [Gentamicine sulfate],0.0458 ± 0.00049,0.04643 ± 0.00025,0.0414 ± 0.00061,0.0505 ± 0.0026,0.0448 ± 0.00064,0.075 ± 0.001,0.134 ± 0.021,0.0693 ± 0.0051,,0.191 ± 0.13,0.0981 ± 0.037,,
COc1ccc(OC)c(C(O)C(C)N)c1 (centres undefined) [Methoxamine hydrochloride],0.241 ± 0.0052,0.292 ± 0.0063,0.27 ± 0.005,0.212 ± 0.024,0.187 ± 0.003,0.148 ± 0.0068,0.272 ± 0.074,0.409 ± 0.021,,0.413 ± 0.011,0.334 ± 0.023,,
C[CH2][Hg][S]c1ccccc1C(=O)[O-].[Na+] [Thimerosal],0.0433 ± 0.0046,0.162 ± 0.018,0.117 ± 0.01,0.0992 ± 0.0084,0.04637 ± 0.00025,0.0615 ± 0.0003,0.0491 ± 0.0015,0.0488 ± 0.0015,,0.355 ± 0.036,0.0589 ± 0.0027,,
C[C@]12C[C@H]3S[C@H]3C[C@@H]1CC[C@@H]1[C@@H]2CC[C@]2(C)[C@@H](O)CC[C@@H]12 [Epitiostanol],0.248 ± 0.0036,0.291 ± 0.012,0.281 ± 0.0097,0.144 ± 0.011,0.15 ± 0.013,0.136 ± 0.0072,0.162 ± 0.018,0.337 ± 0.098,0.534 ± 0.0058,0.413 ± 0.014,0.265 ± 0.015,,
"CN1CCC2(C)c3cc(O)ccc3N(C)C12 (single isomer, unassigned; (-)) [(-)-Eseroline fumarate salt]",0.225 ± 0.0084,0.287 ± 0.014,0.306 ± 0.0086,0.312 ± 0.015,0.168 ± 0.0079,0.19 ± 0.0049,0.194 ± 0.027,0.402 ± 0.064,,0.42 ± 0.0066,0.317 ± 0.021,,
S=C(NC1CCCCC1)N1CCC(c2cnc[nH]2)CC1 [Thioperamide maleate],0.218 ± 0.0074,0.286 ± 0.015,0.257 ± 0.013,0.17 ± 0.016,0.15 ± 0.0049,0.131 ± 0.0035,0.273 ± 0.013,0.495 ± 0.039,0.561 ± 0.066,0.402 ± 0.016,0.299 ± 0.029,,
COc1ccc(C(CN(C)C)C2(O)CCCCC2)cc1 (centres undefined) [Venlafaxine],0.219 ± 0.015,0.301 ± 0.016,0.251 ± 0.01,0.185 ± 0.013,0.178 ± 0.0042,0.137 ± 0.0036,0.436 ± 0.066,0.459 ± 0.032,0.438 ± 0.018,0.415 ± 0.0048,0.338 ± 0.025,,
CCCN1C[C@H](CSC)C[C@@H]2c3cccc4[nH]cc(c34)C[C@H]21 [Pergolide mesylate],0.2 ± 0.0044,0.254 ± 0.014,0.252 ± 0.0036,0.185 ± 0.0061,0.161 ± 0.0045,0.156 ± 0.0071,0.314 ± 0.05,0.425 ± 0.015,,0.426 ± 0.018,0.345 ± 0.019,0.2 ± 0.027,0.234 ± 0.049
c1ccc2c(c1)Nc1ccccc1S2 [Phenothiazine],0.157 ± 0.0061,0.215 ± 0.0099,0.265 ± 0.011,0.209 ± 0.015,0.198 ± 0.013,0.201 ± 0.0046,0.377 ± 0.076,0.177 ± 0.014,,0.415 ± 0.0099,0.344 ± 0.021,,
C[C@]12CC[C@@H](O)C[C@H]1CC[C@@H]1[C@@H]2CC[C@]2(C)C(=O)CC[C@@H]12 [3-alpha-Hydroxy-5-beta-androstan-17-one],0.129 ± 0.0054,,,,,,0.118 ± 0.0061,0.171 ± 0.018,,0.354 ± 0.027,0.0844 ± 0.0097,0.122 ± 0.0084,0.135 ± 0.013
CC[C@@H](CO)NC(=O)[C@@H]1C=C2c3cccc4[nH]cc(c34)C[C@H]2N(C)C1 [Methylergometrine maleate],0.227 ± 0.0031,,,,,,0.228 ± 0.051,0.267 ± 0.069,,0.4 ± 0.0081,0.359 ± 0.0099,0.129 ± 0.028,0.156 ± 0.057
COc1ccc(CCN2CCC(Nc3nc4ccccc4n3Cc3ccc(F)cc3)CC2)cc1 [Astemizole],0.041 ± 0.00045,,,,,,0.0477 ± 0.0029,0.053 ± 0.004,,0.176 ± 0.22,0.0525 ± 0.0011,0.04653 ± 0.00032,0.0845 ± 0.059
C#C[C@]1(O)CC[C@H]2[C@@H]3CCC4=CC(=O)CCC4=C3C=C[C@@]21CC [Gestrinone],0.13 ± 0.0014,0.195 ± 0.02,0.18 ± 0.0068,0.173 ± 0.0028,0.105 ± 0.011,0.134 ± 0.0068,0.216 ± 0.065,0.253 ± 0.12,,0.374 ± 0.0073,0.165 ± 0.03,,
O=C(CCCN1CCC2(CC1)C(=O)NCN2c1ccccc1)c1ccc(F)cc1 [Spiperone],0.214 ± 0.0064,0.273 ± 0.019,0.276 ± 0.011,0.1711 ± 0.0014,0.169 ± 0.0073,0.149 ± 0.0039,0.274 ± 0.066,0.43 ± 0.042,,0.409 ± 0.0039,0.354 ± 0.027,,
NCC1(CC(=O)O)CCCCC1 [Gabapentin],0.255 ± 0.0094,,,,,,0.478 ± 0.023,0.399 ± 0.044,,0.401 ± 0.02,0.325 ± 0.022,0.215 ± 0.016,0.278 ± 0.045
CCN(C)C(=O)Oc1cccc([C@H](C)N(C)C)c1 [Rivastigmine],0.243 ± 0.0069,,,,,,0.325 ± 0.068,0.343 ± 0.067,,0.418 ± 0.0056,0.342 ± 0.016,0.188 ± 0.01,0.281 ± 0.04
C#CCN(C)[C@H](C)Cc1ccccc1 [Selegiline hydrochloride],0.251 ± 0.0044,0.305 ± 0.015,0.283 ± 0.0084,0.233 ± 0.026,0.185 ± 0.0036,0.17 ± 0.004,0.291 ± 0.064,0.391 ± 0.016,,0.405 ± 0.017,0.342 ± 0.017,,
CC(Cc1ccccc1)NCCC(c1ccccc1)c1ccccc1 (centres undefined) [Prenylamine lactate],0.04013 ± 0.00032,0.03927 ± 0.00035,0.0394 ± 0.0001,0.0405 ± 0.001,0.0393,0.0397 ± 0.00052,0.0468 ± 0.00058,0.0471 ± 0.00089,,0.276 ± 0.19,0.0499 ± 0.00064,,
C=C1CC[C@@]2(O)[C@H]3Cc4ccc(O)c5c4[C@@]2(CCN3CC2CC2)[C@H]1O5 [Nalmefene hydrochloride],0.238 ± 0.013,0.3098 ± 0.003,0.274 ± 0.0086,0.157 ± 0.0079,0.19 ± 0.005,0.1356 ± 0.0009,0.193 ± 0.041,0.328 ± 0.08,,0.425 ± 0.007,0.327 ± 0.022,,
CC(=O)O[C@H]1C[C@@H]2CC[C@@H]3[C@H](CC[C@@]4(C)[C@H]3C[C@H]([N+]3(C)CCCCC3)[C@@H]4OC(C)=O)[C@@]2(C)C[C@@H]1[N+]1(C)CCCCC1 [Pancuronium bromide],0.232 ± 0.0035,,,,,,0.242 ± 0.064,0.407 ± 0.014,0.506 ± 0.021,0.421 ± 0.026,0.349 ± 0.019,,
CC(C)(C)NCC(O)c1cc(Cl)c(N)c(Cl)c1 (centres undefined) [Clenbuterol hydrochloride],0.226 ± 0.0046,,,,,,0.35 ± 0.0059,0.231 ± 0.031,,0.398 ± 0.011,0.355 ± 0.024,0.185 ± 0.011,0.191 ± 0.0053
CC(C)C[C@H](CN)CC(=O)O [Pregabalin],0.239 ± 0.015,,,,,,0.28 ± 0.062,0.406 ± 0.038,,0.41 ± 0.01,0.306 ± 0.013,,
